Values joined by “and” are separate entries in the source; they are usually repeats but may differ in a detail not shown here. Equal values may be shown once. In all, about 340,000 compounds went through this assay and about 1,000 (0.29%) were called active. Rule as the data show it: inconclusive = inhibition above about 29% without an active follow-up result; inactive = below that. These entries were drawn from the full list. Entries with a potency or affinity are not part of this list.
Target: Genome polyprotein (Dengue virus type 2 (strain 16681-PDK53)) (UniProt P29991)
Experiment: Dengue-2 NS5 methyltransferase inhibitors, primary screen, biochemical, confirmation dose response (AID 588689)
Conditions: Dengue-2 NS5 methyltransferase capping enzyme assay, at 25 µM, stronger effect = higher value

SMILES	inhibition	inhibition (measured here: pilot screen replicate inhibition)
CCC(C)(C(=O)NC1CCCC1)N(C(=O)CNC(=O)c1ccccc1)c1c(C)n(C)n(-c2ccccc2)c1=O (stereo not given)	0% (inactive)	–
COc1ccc(CNC(=O)c2cc3ccccc3oc2=O)cc1	-1.96% (inactive)	–
COc1ccc(CN(C)CC(=O)Nc2c(C)cccc2C)c(OC)c1	1.51% (inactive)	–
CCOc1cc(S(=O)(=O)Nc2cc(C)cc(C)c2)ccc1Cl	0% (inactive)	–
COc1ccc(NS(=O)(=O)c2ccc(Cl)c(N)c2)cc1Br	-3.69% (inactive)	–
COc1ccccc1CCC(=O)N(C)CC(=O)Nc1ccc(F)cc1	1.3% (inactive)	–
O=C(NNc1cccc(Cl)c1)c1cccnc1Cl	-5.34% (inactive)	–
COc1ccc(/C=C(/C#N)C(=O)Nc2ccccc2C)cc1C(=O)O	0% (inactive)	–
COc1cc(/C=C(\C#N)C(=O)Nc2cccc3ncccc23)cc(OC)c1OC	-57.5% (inactive)	–
O=C(CN1CCN(C(c2ccccc2)c2ccccc2)CC1)NC(=O)NCc1ccco1	-1.64% (inactive)	–
Oc1ccc(/C=N/N(c2ccccc2)c2ccccc2)c(O)c1O	9.52% (inactive)	–
CCN(CC)c1ccc(/C=N/N=C(c2ccccc2)c2ccccc2)c(O)c1	-35.6% (inactive)	–
COc1cc(/C=N/N=C(/C(=O)c2ccccc2)c2ccccc2)cc(OC)c1O	0% (inactive)	–
O=C(/C(=N/N=C/c1ccc(O)c(O)c1)c1ccccc1)c1ccccc1	7.23% (inactive)	–
CC(C)c1ccc(Nc2nc(N3CCOCC3)nc(N3CCOCC3)n2)cc1	-4.95% (inactive)	–
COC(=O)C(C(=O)OC)N1C(=O)CCC1=O	-3.21% (inactive)	–
CC(=O)c1ccc(NC(=O)CCc2nnc3ccc(N4CCCC4)nn23)cc1	1.97% (inactive)	–
CN(C)C1=NC[C@H](Cc2ccccc2)N1CC1CCC(C(C)(C)C)CC1 (stereo not given in full)	0.79% (inactive)	–
Cc1ccc(S(=O)(=O)N2[C@@H](c3ccc(Cl)cc3)C(C(=O)O)=CC[C@H]2c2ccc(Cl)cc2)cc1	13.5% (inactive)	–
Cc1ccc([C@@H]2CC=C(C(=O)O)[C@H](c3ccccc3)N2S(=O)(=O)c2ccc(C)cc2)cc1	-3.2% (inactive)	–
Cc1ccc([C@@H]2CC=C(C(=O)O)[C@H](c3ccc(Cl)cc3)N2S(=O)(=O)c2ccc(C)cc2)cc1	19.5% (inactive)	–
Cc1ccc(S(=O)(=O)N2[C@@H](c3ccc(C(C)(C)C)cc3)C(C(=O)O)=CC[C@H]2c2ccc(C(C)C)cc2)cc1	-2.65% (inactive)	0.6%

SMILES	inhibition	inhibition (measured here: pilot screen replicate inhibition)
Cc1ccc(S(=O)(=O)NCCC(=O)OCC(=O)N(Cc2ccccc2)C(C)(C)C)cc1	7.2% (inactive)	–
CC1(C)CC2CC(C)(CN2C(=O)COC(=O)c2cccc([N+](=O)[O-])c2)C1 (stereo not given)	6.17% (inactive)	–
CC(C(=O)Nc1ccccc1F)N1C(=O)c2ccccc2C1=O (stereo not given)	4.32% (inactive)	–
CC(C(=O)Nc1ccc2c(c1)OCO2)N(C)CC(=O)Nc1ccc(Cl)cc1 (stereo not given)	2.29% (inactive)	–
Cc1ccc2c(C(=O)CN3CCCCC3CCO)c(C)[nH]c2c1 (stereo not given)	-12.1% (inactive)	–
Cc1ccc(N2CN(Cc3ccco3)CNC2=S)cc1	-4.68% (inactive)	–
CC(OC(=O)C1CC1C)C(=O)Nc1ncc(Cl)cc1Cl (stereo not given)	-5.81% (inactive)	–
O=S(=O)(Nc1nc2ccccc2nc1NCc1ccco1)c1ccc(F)cc1	21.1% (inactive)	–
O=S(=O)(Nc1nc2ccccc2nc1NCc1ccco1)c1ccccc1	26.3% (inactive)	–
CCCNC(=O)NC(=O)c1cnccc1C(F)(F)F	3.85% (inactive)	–
CCN(CC)c1ccc(/C=C2/C(=O)ON=C2C)cc1	-145% (inactive)	–
CC1=NOC(=O)/C1=C/c1ccc(O)c(Br)c1	-9.14% (inactive)	–
CC1=NOC(=O)/C1=C/c1ccc(O)cc1	33.3% (inactive)	–
CC1=NOC(=O)/C1=C/c1ccc(O)c(Cl)c1	6.53% (inactive)	–
CCc1nc(SCC(=O)NCCc2ccccc2)n[nH]1	0% (inactive)	–
CCCC(c1nnnn1C(C)(C)CC)N1CCN(C(=O)c2ccco2)CC1 (stereo not given)	3.16% (inactive)	–
O=C(c1cccc(S(=O)(=O)Nc2ccc(Br)cc2)c1)N1CCCC1	-8.06% (inactive)	–
COc1ccc(S(N)(=O)=O)cc1C(=O)NNC(=O)c1cccc(S(=O)(=O)N2CCOCC2)c1	3.75% (inactive)	–
Cc1ccc(C)c(S(=O)(=O)N2CCCC2CNC(=O)C(=O)NCc2ccco2)c1 (stereo not given)	0% (inactive)	–
O=C(CN1CCC(c2nc3ccccc3s2)CC1)N1CCCCC1	-11.7% (inactive)	–
O=C1c2ccccc2C(=O)N1N(c1ccccc1)c1ccccc1	0% (inactive)	–
O=C1C=CC(=O)N1c1ccccc1N1C(=O)C=CC1=O	5.05% (inactive)	–

SMILES	inhibition	inhibition (measured here: pilot screen replicate inhibition)
NC(=O)c1ccc(NCCCN2CCOCC2)c([N+](=O)[O-])c1	-4.51% (inactive)	–
CC(=O)N1CCN(c2nc(N)c(C#N)c(CC#N)c2C#N)CC1	-8.51% (inactive)	–
COc1ccc(S(=O)(=O)N2CCOCC2)cc1NC(=O)COC(=O)C1CC1C (stereo not given)	-7.51% (inactive)	–
CCCCc1nc2ccc(S(=O)(=O)O)cc2[nH]1	-2.87% (inactive)	–
CC1=NN(c2ccccc2)C(=O)C1N=Nc1ccc(S(N)(=O)=O)cc1 (stereo not given)	-3.93% (inactive)	–
CCN(CC)CCNC(=O)Cn1c(=O)c2cccn2c2ccc(F)cc21	-0.65% (inactive)	–
O=C(CNC(=O)c1ccc(Br)o1)NNC(=O)COc1ccccc1Cl	1.1% (inactive)	–
COc1ccc2c(c1)-c1nc(/N=C/c3ccc(O)c(OC)c3)sc1CC2	27.5% (inactive)	–
COc1ccc2c(c1)-c1nc(/N=C/c3ccccc3O)sc1CC2	29.6% (inactive)	–
Oc1c(CN2CCOCC2)cc(CN2CCOCC2)c(O)c1CN1CCOCC1	20.2% (inactive)	–
Oc1c(CN2CCOCC2)ccc(CN2CCOCC2)c1O	25.3% (inactive)	–
C=CC(n1cncn1)C(O)(c1ccccc1)c1ccccc1 (stereo not given)	-1.2% (inactive)	–
Cc1ccc(S(=O)(=O)/N=C2\C=C(Nc3cccc(C(=O)O)c3)C(=O)c3ccccc32)cc1	9.52% (inactive)	–
CCc1ccc(S(=O)(=O)/N=C2\C=C(Nc3cccc(C(=O)O)c3)C(=O)c3ccccc32)cc1	5.86% (inactive)	–
Cc1ccc(S(=O)(=O)/N=C2\C=C(Nc3cccc(C(=O)O)c3)C(=O)c3ccccc32)c(C)c1	13.2% (inactive)	–
O=C1C(Nc2ccc(O)cc2)=C/C(=N/S(=O)(=O)c2cccs2)c2ccccc21	22.4% (inactive)	–
COC(=O)c1ccccc1NC1=C/C(=N\S(=O)(=O)c2cccs2)c2ccccc2C1=O	7.26% (inactive) and 0.39% (inactive)	–
CCc1ccc(S(=O)(=O)/N=C2\C=C(Nc3ccc(C(=O)O)cc3)C(=O)c3ccccc32)cc1	26.1% (inactive)	–
O=C1C(Nc2ccccc2)=C/C(=N/S(=O)(=O)c2cccs2)c2ccccc21	0% (inactive)	–
Cc1ccc(NC2=C/C(=N/S(=O)(=O)c3cccs3)c3ccccc3C2=O)cc1C	1.44% (inactive)	–

Source: PubChem BioAssay AID588689 (Southern Research Specialized Biocontainment Screening …, 2011)
